Yeast superoxide – lowers age-related superoxide in aged yeast cells. hit rate 0.18% among 330,000. superoxide response (% of plate mean), % at 10 µM. AID 2690. S. cerevisiae aged cells, superoxide DHE fluorescence; hits give low values;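 active means superoxide response under a set limit, about three screen SD below normal, cut at about 65% in these data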;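 further: yeast aged for seven days with compound at 30 °C before DHE staining; 100% = average MFI of all compound-treated wells on the plate with controls excluded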
Efflux pump inh – inhibitors of Candida antifungal efflux pumps expressed in yeast | hit rate 0.44% among 330,000 | inhibition, % at 10 µM | S. cerevisiae Candida pump triplex, Nile Red efflux;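 active means plate passing quality check with inhibition over a set limit, or well fluorescence over plate mean plus 4 SD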;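 further: Nile Red retained in pooled yeast measured as flow cytometry median fluorescence; 0% = buffer negative control and 100% = Enniatin B positive control; higher means more Nile Red kept so more efflux inhibition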
ATG4B inh – ATG4B (human) cysteine protease inhibition. ATG4B cleavage of LC3-PLA2, NBD-HPC fluorescence, 1 h. inhibition, % at 8.33 µM. AID 504462. hit rate 0.51% among 340,000. Q9Y4P1; in the data active means inhibition above about 40%
GRK2 aptamer HTS – human GRK2 inhibition via aptamer displacement; hit rate 0.59% among 330,000; bead flow cytometry, FAM-aptamer displacement from GRK2; AID 488847; inhibition of aptamer binding, % at 10 µM; P25098;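 active means inhibition of aptamer binding above 40%, roughly 3 SD of noise, on plates passing a quality check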;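 further: median bead fluorescence of bound FAM aptamer so fluorescent compounds give negative values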
Target sequence (P25098 whole entry, looked up): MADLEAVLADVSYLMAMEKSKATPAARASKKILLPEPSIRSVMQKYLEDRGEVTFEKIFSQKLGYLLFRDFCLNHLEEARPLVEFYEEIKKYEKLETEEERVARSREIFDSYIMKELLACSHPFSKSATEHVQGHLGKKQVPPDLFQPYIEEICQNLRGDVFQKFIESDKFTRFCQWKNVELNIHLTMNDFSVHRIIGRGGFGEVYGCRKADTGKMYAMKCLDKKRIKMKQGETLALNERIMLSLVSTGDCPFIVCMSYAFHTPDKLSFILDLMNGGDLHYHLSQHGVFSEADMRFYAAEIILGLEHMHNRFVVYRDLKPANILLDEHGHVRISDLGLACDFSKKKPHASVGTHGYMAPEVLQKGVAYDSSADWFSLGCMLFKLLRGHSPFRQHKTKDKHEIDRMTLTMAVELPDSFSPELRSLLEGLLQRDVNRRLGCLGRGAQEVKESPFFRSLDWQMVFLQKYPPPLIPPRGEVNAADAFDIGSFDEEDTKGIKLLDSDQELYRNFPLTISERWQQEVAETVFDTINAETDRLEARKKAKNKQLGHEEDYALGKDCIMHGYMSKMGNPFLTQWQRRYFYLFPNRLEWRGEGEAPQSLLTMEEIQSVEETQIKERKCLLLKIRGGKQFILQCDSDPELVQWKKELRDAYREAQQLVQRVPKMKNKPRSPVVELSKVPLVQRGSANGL
GRK2 CP1 – human GRK2 inhibition confirmation, cherry pick 1; AID 504451; bead-bound GRK2, FAM-aptamer displacement, flow cytometry; hit rate 4% among 2,000; shares compounds with GRK2 aptamer HTS; aptamer displacement, % at 10 µM;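 active means aptamer displacement above 40%, near three times the noise of non-fluorescent compounds, on plates passing quality checks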;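 further: negative values mostly reflect intrinsic compound fluorescence rather than true enhancement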
Aptamer quench 1 – counter-screen for GRK2 aptamer inhibitors: fluorescent aptamer quenchers | Fluorescent RNA aptamer beads, quenching, flow cytometry; hits give high values | AID 504521 | 110 tested, under 10 active | fluorescence change (kMESF span), kMESF (no concentration beside the values) | shares compounds with GRK2 aptamer HTS;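 active means compounds whose bead fluorescence drops by more than 37 kMESF across the dose range, marking them as dye quenchers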
FAM quench CP1 – quenches fluorescent RNA aptamer, GRK2 hit artifact. shares compounds with GRK2 aptamer HTS. Carboxyfluorescein RNA aptamer on beads, flow cytometry quenching; hits give low values. fluorescence response (% of DMSO), % at 10 µM. 2,000 tested, under 10 active;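 active means compounds that quench the bead-bound fluorescent RNA probe, cutting fluorescence to under half of the solvent control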;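 further: counterscreen run without GRK2 so only probe quenching by compound is measured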
* marks the source's active call; other numbers are inactive results; · = not tested or not shown. An excerpt weighted towards active compounds, which were near 1.6% of everything screened.

SMILES | Yeast superoxide | Efflux pump inh | ATG4B inh | GRK2 aptamer HTS | GRK2 CP1 | FAM quench CP1 | others
Cc1cc(C)n(-c2nc(NCCCO)c3c4c(sc3n2)CCCC4)n1 | 99 | 0 | -14 | 4 | -3 | 96
CC(C)(C)OC(=O)CNC(=O)c1[nH]cnc1C(=O)NC(c1ccccc1)c1ccccc1 | 102 | 0 | -5 | 0 | · | ·
OC1CN=C2CCCc3c2n(c2ccc(Cl)cc32)C1 (configuration not stated) | 97 | 0 | -1 | 1 | · | ·
O=S(=O)(NC1CC(NS(=O)(=O)OCC(Cl)(Cl)Cl)C2CCCCC12)OCC(Cl)(Cl)Cl (configuration not stated) | 94 | 0 | 3 | 74* | -3 | 100
COCC(=O)N(C)C[C@H]1N[C@@](C)(C(=O)OC)[C@H]2C(=O)N(Cc3ccccc3)C(=O)[C@@H]12 | 92 | 0 | -9 | 0 | · | ·
O=C(CSc1oc(-c2cccs2)nc1S(=O)(=O)c1ccc(F)cc1)NCC1CCCO1 (configuration not stated) | 103 | 0 | -6 | 42* | 2 | 102
O=C(N=Nc1c(O)[nH]c2ccc(Cl)cc12)c1cc(-c2cccs2)nc2ccccc12 | 104 | 0 | 7 | 0 | -7 | 96
N#Cc1ccccc1OCC(=O)N(C1CCCCC1)C1CCS(=O)(=O)C1 (configuration not stated) | 102 | 0 | 3 | 1 | · | ·
O=C(O)c1ccc(N2CCc3ccccc32)c([N+](=O)[O-])c1 | 108 | 0 | 0 | 0 | · | ·
S=C1NCN(Cc2ccco2)CN1 | 89 | 0 | -9 | 1 | · | ·
COc1ccc2cc3cc(C(=O)N4CCN(c5ccccn5)CC4)oc3nc2c1 | 111 | 0 | -7 | 57* | 1 | 98
N=Nc1c(O)n(CC(=O)Nc2ccccc2)c2ccccc12 | 99 | 0 | 3 | 0 | · | ·
COc1ccc([C@@H]2CC=C(C(=O)O)[C@H](c3ccc(Cl)cc3)N2S(=O)(=O)c2ccc(Cl)cc2)cc1 | 95 | 0 | 13 | 49* | -6 | 101
S=C(NCc1ccccc1)Nc1ccc(Cl)cc1 | 87 | 0 | 27 | 0 | · | ·
C[n+]1c2n(c3ccccc31)N=C(c1cc(C(C)(C)C)c(O)c(C(C)(C)C)c1)CS2 | 97 | 0 | 11 | 64* | -1 | 101
O=C(/C=C/c1ccco1)Nc1ccccc1C(=O)O | 113 | 0 | 2 | 71* | -4 | 101
CN(C(=O)COC(=O)c1ccccc1Cc1ccccc1)C1CCS(=O)(=O)C1 (configuration not stated) | 103 | 0 | -2 | 6 | · | ·
O=C(Nc1cccc(-c2ccc(N3CCOCC3)nn2)c1)c1ccc(Cl)cc1 | 95 | 0 | 4 | 2 | 1 | 96
CC(=O)Nc1ccc(N(C)C)cc1[N+](=O)[O-] | 98 | 0 | -3 | 41* | 79* | 100 | Aptamer quench 1=-1.5
CCCCOc1ccc(C2/C(=C(\O)c3ccc4c(c3)OCCO4)C(=O)C(=O)N2CCCN2CCOCC2)cc1 (configuration not stated) | 85 | 0 | 2 | 0 | · | ·
CC(CCc1ccccc1)NC(=O)C1CCC1 (configuration not stated) | 106 | 0 | -1 | 0 | · | ·
O=C1CC(=O)NC(SCC(=O)Nc2ccccc2[N+](=O)[O-])=N1 | 97 | 0 | 11 | 43* | · | 107
COC(=O)C1CCN(C(=O)c2oc3c(Cl)cc(C)cc3c2C)CC1 | 96 | 0 | -10 | 0 | · | ·
COC(=O)C(Cc1ccc(O)cc1)NC(=O)CCc1nc2ccccc2s1 (configuration not stated) | 94 | 0 | -5 | 0 | · | ·
Cc1ccc(C)c(NC(=S)NCCSc2ccc(Cl)cc2)c1 | 91 | 0 | 15 | 0 | · | ·
SMILES | Yeast superoxide | Efflux pump inh | ATG4B inh | GRK2 aptamer HTS | GRK2 CP1 | FAM quench CP1 | others
COc1ccc([N+](=O)[O-])cc1NC(=O)Cn1ccc(C(F)(F)F)n1 | 105 | 0 | -2 | 1 | · | ·
NC(=O)c1ccsc1NC(=O)COC(=O)CNC(=O)c1ccc(F)cc1 | 93 | 0 | -5 | 55* | -1 | 104
COc1ccc(/C=N/Nc2ncc(Br)cn2)c(OC)c1 | 77 | 0 | 0 | 45* | 25 | 99
O=C(NCc1ccccc1CN1CCCC1)C1CCN(C(=O)c2ccc(F)cc2)CC1 | 105 | 0 | 1 | 69* | -46 | 120
COCCCN(C(=O)c1cc(-c2ccco2)nc2ccccc12)c1c(N)n(Cc2ccccc2)c(=O)[nH]c1=O | 100 | 0 | -3 | 0 | · | ·
COc1cc(/C=C2\CCc3c2nc2ccccc2c3C(=O)O)cc(OC)c1OC | 105 | 0 | 1 | 62* | 45* | 100 | Aptamer quench 1=0.3
COc1ccc(CNC(=O)c2cc3c(=O)n4cccc(C)c4nc3n(CC3CCCO3)c2=N)cc1 (configuration not stated) | 87 | 0 | 2 | 0 | -2 | 97
O=C1CC(N2CCN(c3ccccc3)CC2)C(=O)N1c1cccc(Cl)c1 (configuration not stated) | 100 | 0 | 2 | 43* | 3 | 96
O=C(COC(=O)/C=C/c1ccc(OC(F)F)cc1)Nc1ccc2[nH]c(=O)[nH]c2c1 | 83 | 0 | -3 | 0 | · | ·
CCOc1ccc(N2CC(C(=O)NC3=NCCS3)CC2=O)cc1 (configuration not stated) | 92 | 0 | -3 | 2 | · | ·
NCC(=O)Nc1ccc(Cl)cc1C(=O)c1ccc[nH]1 | · | · | 5 | · | · | ·
Cc1noc(C)c1COc1cccc(C(=O)NCc2ccccc2Cl)c1 | 92 | 0 | 18 | 1 | 2 | 94
COc1ccc(C(=O)NC(=S)NCc2ccco2)cc1Br | 88 | 0 | 0 | 1 | · | ·
CCOc1ccc(S(=O)(=O)Nc2ccc(S(=O)(=O)N3CCCCC3)cc2)cc1 | 102 | 0 | -10 | 0 | · | ·
CCOC(=O)C1=C(COC(=O)COc2ccc(C#N)cc2)NC(=O)NC1C (configuration not stated) | 99 | 0 | 1 | 0 | · | ·
Cc1ccc(S(=O)(=O)Nc2ccc3c(c2)c2c(n3S(=O)(=O)c3ccc(C)cc3)CCCC2=O)cc1 | 115 | 0 | -15 | 2 | · | ·
Cc1ccc(NC(=S)N2CCC(c3nc4ccccc4s3)CC2)cc1 | 87 | 0 | 1 | 64* | -6 | 105
CN1CCN(S(=O)(=O)c2ccc(NC(=O)C(C)(C)C)cc2)CC1 | 96 | 0 | -4 | 81* | -4 | 98
COc1ccc(NC(=O)C2CCCNC2)cc1OCC(C)C (configuration not stated) | 100 | 0 | -7 | 0 | · | ·
COc1ccccc1CNC(=O)CCc1nnc2ccc(NCCCN3CCCC3=O)nn12 | 104 | 0 | -6 | 2 | · | ·
Cc1c(NC(=O)C23CC4CC(CC(C)(C4)C2)C3)c(=O)n(-c2ccccc2)n1C | 96 | 0 | -1 | 0 | · | ·
Cc1ccc(CNC(=O)CN2CCN(c3ccc(F)cc3)CC2)cc1 | 121 | 0 | -5 | 43* | 2 | 97
COc1ccc(O)c(CN2CCC(n3nccc3NC(=O)CCOc3ccccc3)CC2)c1 | 90 | 0 | 4 | 1 | · | ·
